Drawing on the supplement of paper PMC6555819, this text covers PBM binding z-score for 39 sequences.

The test has as its system VDR homodimer (NR concentration 270 nM). In words: PBM binding z-score (relative to random genomic background probes); higher = stronger binding; sequences stand for … in GC…GCGATTGACAGCGTAGAATGAAGG
Summed up: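 Ligand-free nuclear receptor dimers were applied to custom Agilent 4×180K protein-binding microarrays whose double-stranded probes carried direct-repeat seeds, single-nucleotide variants, half-site ablations and random human genomic background sequences in 34-nt variable regions. Incubation lasted 1 h. Binding z-scores were computed against the random background probes from regression-normalized fluorescence.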
Consider ATACCAAGGTGATCGTGAGGTCTTTGATACTAAC, for which the PBM binding z-score turned out to be 0.438.
The result for CCTAGCAGGCAAATCTGGGTCACTCAAGGCTTGA reads -0.357; that for ATCTCTAGGTAAGACTCAGTTCAGTGCAGAACGC, 1.71.
In turn, CCTCGGAGGATAGAAGGTCAGAGCTGTCCGCTTT registered a PBM binding z-score of -0.101.
The result for CCAGACAGGTGAAAGGTTACTCAGTCTGGTACGC reads 0.149; that for GCTTATAGATCAAGGTTAAGAAAGACTAAGCTAA, -0.265.
The result for GCTGCTAGGTCAGGTTAGTCAGCTAACGGGTACG reads 0.0703.
In turn, TCATATAGGTAAAGGTCAAAGTCGAACGATATGA had a PBM binding z-score of 2.32.
In the case of CCTGCTAGGTCAATGGTCACCTAAAGCAGCTCGC, the PBM binding z-score was 0.427.
Under GCAAACAGGTGAAACGCAGGTAACTCAGGGTGGC stands -0.658; under ATCGAAAAGTCGTGAGGTGAGTATACAGAAAGGC, -0.0663; under AATACAGGGTCATCGAAGGCCAGAGTACGCACAG, 3.66.
In the case of CCTACTGGGCCGAAGGTCATTGATTCCAATGCTC, the PBM binding z-score came out at 1.46.
For the sequence CTTACTGGGCCAAGGTCATTGATCAGTCAAAGCA, the PBM binding z-score was 3.76.
The result for CAGCCTAGGTCAGGGCCAGTATAGGAGGAACGTT reads -0.18; that for AGCGAAAGGTCGACGAGGTGAGTATACACCGTTT, 0.753; that for GCTAGCAGGCCATTTAGGTCACTCAATGACGGGC, 0.244.
ACTAGCAGGCCAACGGTCACTCAAGATTAGTCCG came in with a PBM binding z-score of -0.593.
Consider CGTCCAAGGTCATAGGACGTCAGTGAAGACAGAT, for which the PBM binding z-score is 3.01.
Take CCTCGGAAGACAGAAGGTCAGAGCTGTCCGCTTT: the PBM binding z-score came out at 0.00286.
In the case of GCATATAGGTAATACAAGGCGAAAGTCCGATTGT, the PBM binding z-score was -0.0927.
For GCAGACAGGTGATACGCAGGTAACTCAGGGTGGC, the PBM binding z-score was -0.5.
Under AGGATGAGGTTATTAAGATCAGGGAATTGCGGTC stands 1.97.
The result for CCGACTGGGGCATAAGGTTATCATAAGCCAGCCC reads 0.13; that for ACAGACCGGTGATGAAGGTAACTCAGGCTATCAT, -0.605; that for CGAACTAGGACAGAACAGGACAGTGAAGGATGAT, -0.157.
Sequence CGTCCAAGGTCACAGGTCAGTGAAGAGATGACGG yielded a PBM binding z-score of 2.75.
Under CTCGAAAGGTCGGTTGAGGTGTGTATACGGATAA stands 0.415; under CGAACTAGGTCAAGCACAGTGAATCTCCGCACGC, 0.357; under ATAGAAAGGTCGTGAGGTGAGTATACAGAAAGGC, 1.31.
Regarding TCAGACAGGTGAGGGTAACTCAGGTACGCAGTCG, the PBM binding z-score came to 0.115.
Under CCTATTAGTTCACCATAAGGGCAACCGAAGCTCG stands 2.41; under AATACAGGGTCACTAGGCCAGAGTTGGTACGAAT, 2.58.
CCTACTGGGCCAAAAAGGTCATTCATGCCGATAA registered a PBM binding z-score of 3.01.
CAAACTAGGTCAAGGTCAAAATCGGTTTGTGCCA: the PBM binding z-score stood at 3.88.
As to AGAATGAGGTTATACGTAGATCATGGAAGAAAGT, the PBM binding z-score was 0.975.
The result for GCTTACGGGCCAAAGGTTATAGCATGAATAGAAT reads -0.0468.
For TCGAGTTGGTTAGGGGCATTCAGAATGGCGTCGA, the PBM binding z-score was determined as 3.32.
Sequence TATACAGGGTCAAAGGCGAGAGTACGAATGTCGA yielded a PBM binding z-score of 3.09.
